# Assay results from PubChem BioAssay (NCI).
# Compounds without any hit were thinned out: in the full panel of roughly 83,000, 20% have a hit.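 Note: values are percent growth. 100 is the growth of untreated cells, values between 100 and 0 indicate rising inhibition; between -100 and 0 indicates cell death.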 Values without a mark were called inactive. Activity calls are given as the source filed them. Rule for the calls: active = growth percent below 10; inactive = the rest.
# Experiments:
# Assay in all cases: NCI-60 one-dose screen, 48 h (100 = growth as untreated, 0 = no growth, -100 = all killed)
# Details in all cases: 10 µM unless noted
# HT29 colon = system: HT29 colon
# SNB-75 CNS = system: SNB-75 CNS
# SNB-19 CNS = system: SNB-19 CNS
# PC-3 prostate = system: PC-3 prostate
# SK-MEL-5 melanoma = system: SK-MEL-5 melanoma
# UACC-62 melanoma = system: UACC-62 melanoma
# LOX IMVI melanoma = system: LOX IMVI melanoma
# SK-MEL-28 melanoma = system: SK-MEL-28 melanoma
# SK-MEL-2 melanoma = system: SK-MEL-2 melanoma
# EKVX NSCLC = system: EKVX NSCLC
# SN12C renal = system: SN12C renal
# UO-31 renal = system: UO-31 renal
# TK-10 renal = system: TK-10 renal
# ACHN renal = system: ACHN renal
# CAKI-1 renal = system: CAKI-1 renal
# A498 renal = system: A498 renal
# CCRF-CEM leukemia = system: CCRF-CEM leukemia
# MOLT-4 leukemia = system: MOLT-4 leukemia
# SR leukemia = system: SR leukemia
# U251 CNS = system: U251 CNS
Compound,growth (HT29 colon),growth (SNB-75 CNS),growth (SNB-19 CNS),growth (PC-3 prostate) [%],growth (SK-MEL-5 melanoma) [%],growth (UACC-62 melanoma),growth (LOX IMVI melanoma),growth (SK-MEL-28 melanoma),growth (SK-MEL-2 melanoma),growth (EKVX NSCLC),growth (SN12C renal),growth (UO-31 renal),growth (TK-10 renal),growth (ACHN renal),growth (CAKI-1 renal),growth (A498 renal),growth (CCRF-CEM leukemia),growth (MOLT-4 leukemia),growth (SR leukemia),growth (U251 CNS) [%]
CC(C)C(=O)Cc1cnccn1,108%,102%,102%,102,109,98.1%,97%,116%,109%,99.4%,98.6%,90.8%,104%,108%,83.4%,101%,115%,123%,114%,–
O=C(/C=C/c1ccccc1)CC(c1ccccc1)N1CCOCC1 (stereo unspecified),-39.3% (active),105%,71.8%,89,98.9,85.4%,-92% (active),107%,-24.5% (active),117%,94.5%,61.3%,77%,87.8%,103%,–,–,78.4%,-7.57% (active),–
Cc1cccc(Cl)c1NC(=O)c1ccc2nc(NC(=O)NC3CC(C)(C)NC(C)(C)C3)sc2c1,59.3%,-18.9% (active),93.6%,66.3,91.7,107%,63.9%,116%,121%,–,56.5%,88.7%,80.2%,94.9%,92%,89%,87.7%,70%,–,–
O=C(O)c1ccc(NC(=O)c2cccc(Nc3ccnc(C(F)(F)F)c3)c2)cc1,106%,105%,106%,105,101,108%,–,110%,–,–,106%,82%,97.8%,103%,95.1%,106%,94.8%,93.4%,–,–
CC(=O)Nc1ccc2c(c1)Cc1c(F)c(F)c(F)c(F)c1-2,97.1%,44%,90.3%,81.9,84.7,77.4%,80.3%,102%,-27.7% (active),70.3%,90.2%,58.1%,84.7%,87.5%,86.6%,69.1%,58.9%,99.4%,52%,–
CCCCC(C#N)C(N)=O (stereo unspecified),101%,95.6%,107%,88.2,107,102%,98.4%,107%,101%,132%,101%,87.8%,107%,110%,–,122%,95.8%,90.2%,93.8%,–
c1ccc(-c2nnc(Nc3nnc(-c4ccccc4)s3)s2)cc1,106%,93.4%,111%,97.7,100,103%,–,112%,–,–,102%,82.5%,142%,96%,87.9%,92.1%,95.5%,102%,–,–
O=C1Cc2cc(CCN3CCN(CCOCCO)CC3)c(Cl)cc2N1Cc1ccc(-c2ccccc2-c2nn[nH]n2)cc1,94.2%,82.6%,90.5%,56.1,100,74.9%,89.7%,101%,81.1%,47.4%,86.1%,79.5%,–,84.1%,61%,59.9%,–,–,–,–
CCN1C[C@@H](C)n2c(c(O)c3c(=O)n(Cc4ccc(F)c(Cl)c4)nc(C(=O)NC)c32)C1=O,106%,20.2%,12%,69.4,15.1,-4.84% (active),–,28.9%,–,–,9.18% (active),11%,31.6%,13.7%,15.9%,-7.58% (active),40.4%,21.6%,2.73% (active),–
COc1ccc(-c2csc(NC(=O)c3cc(OC)c(OC)c(OC)c3)n2)cc1,110%,102%,94%,90.9,98.5,89%,–,101%,–,–,98.7%,89.3%,117%,107%,94.1%,92.2%,105%,103%,95.8%,–
CCOc1ccccc1C(=O)OCC(=O)Nc1cccc(S(=O)(=O)N(C)C)c1,98.6%,82.7%,83.5%,107,97.4,94.5%,101%,104%,94.2%,104%,103%,79%,169%,121%,95.2%,118%,169%,105%,105%,–
Cc1ccc(NC(=O)COC(=O)c2ccc(S(=O)(=O)N3CCCCCC3)cc2)cc1,106%,94.7%,33.4%,93.6,104,95%,97.1%,119%,144%,111%,98.7%,85.8%,178%,107%,108%,128%,135%,127%,131%,–
COc1ccc(Cn2c(NCCCN(C)C)nc(=O)n(Cc3ccc(F)cc3)c2=O)cc1,95.9%,81.4%,104%,80.3,97.8,97%,–,100%,–,–,95.4%,63.6%,110%,105%,83.1%,95.6%,114%,84.9%,83.5%,–
OC(c1cc(C(F)(F)F)nc2c(C(F)(F)F)cccc12)C1CCCCN1 (stereo unspecified),-66.5% (active),33%,53.7%,36.7,61.3,76.6%,11.9%,72.1%,56.4%,–,–,41.8%,11.9%,–,48.4%,53%,65.2%,19.7%,12.7%,–
O=C(Cc1ccccn1)C(F)(F)C(F)(F)C(F)(F)F,111%,93.6%,99.8%,91.3,110,102%,95.5%,105%,109%,130%,95.2%,91.6%,117%,111%,–,126%,97.5%,97%,97.9%,–
Nc1ncc(-c2cnn(C3CCNCC3)c2)cc1-c1nc2cc(Cl)ccc2o1,-100% (active),-97.9% (active),-91.1% (active),–,–,-100% (active),-96.9% (active),-100% (active),-90.8% (active),-27.6% (active),-100% (active),-100% (active),-94.1% (active),-96.8% (active),-76.9% (active),-99.9% (active),-100% (active),-91.8% (active),–,–
CCC1=C(c2ccc(OC)cc2)C(C)(C)Oc2cc(O)c(CN3CCCC3)cc21,66.6%,75%,–,70.5,67,90.1%,59.3%,101%,86.3%,85.2%,77.8%,55.8%,94.3%,82.6%,83.2%,59.5%,69.2%,66.3%,–,82.5
CC[N+](C)(CC)CCCC(C)Nc1ccnc2cc(Cl)ccc12 (stereo unspecified),111%,99.8%,–,98,101,105%,99.7%,117%,108%,109%,109%,91.4%,124%,114%,102%,100%,103%,–,–,98.8
